Reference: PubChem BioAssay AID1345082 (National Center for Advancing Translational Sciences (NCATS), 2018)
In all, about 94,000 compounds went through this assay and about 4,000 (4.3%) were called active. About 29% were inconclusive and are not listed. Calls follow the shape of the dose curve; as a rule, active = well fitted inhibition curve with a large enough effect; inconclusive = small, poorly fitted or top-dose-only effect; inactive = no such curve, though single readings can be large or run the other way. For the sample, actives were picked, then their nearest neighbours and some compounds at random.

assay: Cytotoxic Profiling in NIH 3T3 Cell Line of Diverse Libraries Using Quantitative High-Throughput Screening; conditions: NIH 3T3 viability, CellTiter-Glo ATP luminescence, 48-72 h; series mostly up to 96.7 µM; activity change, negative = cytotoxicity: at the top concentration; also: nearly all actives have a fitted effect of over 55% in size
Summary of the method: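 Mouse fibroblast NIH 3T3 cells, 400 per well, received compound via pintool and were incubated for 48 or 72 hr prior to CellTiter-Glo ATP luminescence measurement.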
% is scaled to controls: 0 for no effect and ±100 for the full control effect; potency is read from the fitted curve at half-maximal effect.

Row | Compound | activity change, negative = cytotoxicity | Potency | outcome
1 | N#Cc1cccc(CN2CCCN(S(=O)(=O)c3ccccc3)CCC(=O)NCC2)c1 | -29.7% (inactive) | – | –
2 | O=C(c1ccco1)N1Cc2[nH]cnc2C[C@H]1c1nc(-c2ccncc2)no1 | -11.2% [at 138 µM] (inactive) | – | –
3 | CCN1c2cc(C(=O)Nc3ccc(F)c(Cl)c3)ccc2C(=O)N2CCCCC21 (centres undefined) | – | 25.1 µM (active) | –
4 | Cc1cc(C(=O)NCC(C)C)c2c(C3CCNC3)noc2n1 (centres undefined) | 2.92% [at 138 µM] (inactive) | – | –
5 | CC(C)c1ccc(CNC(=O)CCn2ccn3nc4c(c3c2=O)CCCC4)cc1 | -28.9% (inactive) | – | –
6 | CC(C)c1nc(CCn2cc(-c3cncnc3)nn2)cs1 | -10.5% (inactive) | – | –
7 | Cc1ccc(C)c(S(=O)(=O)c2nnn3c2nc(NCc2ccc(F)cc2)c2ccccc23)c1 | – | 28.2 µM (active) | –
8 | COc1ccc2nc(C[C@@H]3C[C@@H](C(C)C)[C@H](CNC(=O)CC(C)(C)CC(=O)O)C=C3C)[nH]c2c1 | -22.3% (inactive) | – | –
9 | COc1cc(-c2noc(-c3nc(-c4ccc5c(c4)OCO5)no3)n2)cc(OC)c1OC | 2.76% (inactive) | – | –
10 | COc1cc(F)ccc1-c1ccc(COc2ccc3c(cnn3CCC(=O)O)c2)cc1 | -21.2% [at 138 µM] (inactive) | – | –
11 | O=C1CC(c2ccccc2)N(C(=O)CNC(=O)NCc2ccc(F)cc2)CCCCCN1 (centres undefined) | -6.97% (inactive) | – | –
12 | COc1ccc(-n2nc(C)c([C@H]3C=C[C@@H](OC(=O)Nc4cccc(F)c4)C3)c2C)cc1 | – | 28.2 µM (active) | –
13 | Cc1ccc(S(=O)(=O)N2C[C@@H](F)C[C@H]2C(=O)N2CCCCC2)cc1Cl | -31.4% (inactive) | – | –
14 | O=C(c1cccnc1)N1CCC2(CCCN(C3CCOCC3)C2=O)C1 (centres undefined) | 4.79% (inactive) | – | –
15 | CN(CCc1ccccn1)[C@H]1[C@@H]2OC[C@@H](O2)[C@@H](NC(=O)Nc2ccc(F)cc2)[C@@H]1O | -19.5% [at 174 µM] (inactive) | – | –
16 | O=C(NC1CCc2nn(CC3CC3)c(=O)n2CC1)c1ccc(Cn2ccnc2)o1 (centres undefined) | -16.1% (inactive) | – | –
17 | COCc1nc(-c2ccc(OC3CNC3)cc2)no1 | -1.51% (inactive) | – | –
18 | CN1c2cc(C(=O)Nc3ccc(F)cc3)ccc2C(=O)N2CCCCC21 (centres undefined) | -2.47% (inactive) | – | –
19 | COc1ccc(Nc2ccnc(N3CCC(C(=O)N4CCN(C(C)=O)CC4)CC3)n2)cc1 | – | – | inactive
20 | O=C(NC1CC1)c1cc2n(n1)CCN(C(=O)c1ccc3n[nH]nc3c1)C2 | -13.9% (inactive) | – | –

Row | Compound | activity change, negative = cytotoxicity | Potency | outcome
21 | COc1ccc(CN2C(=O)CO[C@H]3CN(C(=O)C4CC4)C[C@H]32)cc1 | – | – | inactive
22 | Cc1c[nH]c(CN2CCCC(CCc3ccc(F)cc3F)C2)c(C)c1=O (centres undefined) | – | 50.1 µM (active) | –
23 | COc1ccc(C2Cn3cnc(-c4nc(-c5ccc(OC)cc5OC)no4)c3CO2)cc1 (centres undefined) | – | 20 µM (active) | –
24 | O=C1CCN(C(=O)Cc2cccc(F)c2)CCCC(c2nc(-c3cccnc3)no2)CCN1 (centres undefined) | -20% (inactive) | – | –
25 | Cc1cccc(C(=O)N2CCCN(c3nnc4ccccn34)CC2)c1 | -8.72% (inactive) | – | –
26 | CCn1nc(C)c(-c2cc(C(=O)N3CCCCCCNC(=O)[C@@H]4CCCC[C@@H]43)no2)c1C | -26.8% (inactive) | – | –
27 | COCC1CN(C(C)=O)CC12CCN(C(=O)C1CC=CCC1)CC2 (centres undefined) | -5.78% (inactive) | – | –
28 | Cc1cnc(CCNC(=O)c2ccco2)n1C1CCC1 | -12.6% (inactive) | – | –
29 | COc1ccccc1CN1C(=O)COC[C@@H]1[C@H](O)c1ccc(NC(=O)c2ccc(C#N)cc2)cc1 | – | 44.7 µM (active) | –
30 | Cn1ncc2c(C(=O)NCC(F)(F)F)cc(-c3ccccc3F)nc21 | -34.4% [at 138 µM] (inactive) | – | –
31 | Cc1ccc(C(=O)NC2CCN(c3ccc4nnc(C)n4n3)C2)cc1 (centres undefined) | -24.8% [at 138 µM] (inactive) | – | –
32 | COc1ccccc1N1CCCc2ncc(C(=O)N3CCCC[C@@H]3c3ccccc3)cc21 | – | 70.8 µM (active) | –
33 | COc1ccc(NC(=O)N2CCCC(Cc3noc(-c4ccccc4)n3)C2)cc1 (centres undefined) | – | 35.5 µM (active) | –
34 | CCCOCCCNC(=O)c1c(C)noc1-c1cc(OC)c(OC)c(OC)c1 | -17.4% (inactive) | – | –
35 | O=C(NCCOc1ccccc1)c1nc2c(o1)CCN(CC1CCCCC1)CC2 | – | 79.4 µM (active) | –
36 | Cc1ccc(CN2C[C@@H](CO)[C@H](c3nc(C)no3)C2)nc1 | -11.2% (inactive) | – | –
37 | CC(=O)N1CCC[C@@H]1C(=O)N1CCC(N2CCOC2=O)CC1 | -12.4% [at 138 µM] (inactive) | – | –
38 | COc1ccccc1Nc1ccnc(N2CCC(NC(=O)NC(C)C)CC2)n1 | -11.6% (inactive) | – | –
39 | Cc1ccc(NS(=O)(=O)c2ccccc2)c(=O)n1CC(=O)N(C)Cc1ccccc1 | -14.6% (inactive) | – | –
40 | CC1(CNc2ccccc2)COc2ccc(C(=O)NCc3cccc(F)c3)cc2N1 (centres undefined) | – | 39.8 µM (active) | –

Row | Compound | activity change, negative = cytotoxicity | Potency | outcome
41 | CC(=O)NC1CC2(CCN(C(=O)Cc3c[nH]c4ccccc34)CC2)c2ccccc21 (centres undefined) | -2.64% (inactive) | – | –
42 | O=C(NCc1ccc2c(c1)OCO2)c1noc(-c2ccc(F)cc2)n1 | -28.9% (inactive) | – | –
43 | O=C1Cc2c(-c3ccc(CO)cc3)n[nH]c2CN1CC1CCOCC1 | – | 79.4 µM (active) | –
44 | COc1ccccc1N1CCN(C(=O)C2CCCN(C(=O)c3ccccc3)CCC(=O)NCC2)CC1 (centres undefined) | – | – | inactive
45 | Cc1cc(C(=O)N[C@H](C)c2c(-c3ccc(F)cc3)noc2C(=O)O)nn1C | – | – | inactive
46 | CCC(=O)N1Cc2ccccc2CC2(CCN(Cc3ccc(OC)cc3)C2)C1 (centres undefined) | -13.7% (inactive) | – | –
47 | CN(Cc1cccc(C(F)(F)F)c1)Cc1cccc(C(F)(F)F)c1 | -4.01% (inactive) | – | –
48 | Cc1noc(C)c1S(=O)(=O)N1CCC2(CC1)CN(c1ccccc1)C2=O | -6.57% (inactive) | – | –
49 | CNC(=O)N1CCC(N2CC(OCC3CC3)C23CCCCC3)CC1 (centres undefined) | -2.4% (inactive) | – | –
50 | COCCN1C(=O)c2cccn2CC1CNC(=O)c1cc2ccccc2[nH]1 (centres undefined) | -6.67% (inactive) | – | –
51 | COc1ccc(OCC2(C)COc3ccc(C(=O)Nc4cccnc4)cc3N2)cc1 (centres undefined) | – | 44.7 µM (active) | –
52 | CC(C)CCN1C(=O)CC[C@]2(C(=O)N3CCN(C)CC3)CCCC[C@@H]12 | -21.4% (inactive) | – | –
53 | COc1cc(F)ccc1-c1ccnc2nc(C(C)C)nn12 | -24.5% (inactive) | – | –
54 | Cc1ccc(NC(=O)[C@@H]2CNC[C@H](C(=O)NCc3ccccn3)C2)cn1 | -2.8% (inactive) | – | –
55 | Cc1c(C(=O)N2C[C@@H](CN(C)C)C[C@H](CO)C2)n(C)c2c(C)cccc12 | -19.7% (inactive) | – | –
56 | COCC(=O)Nc1ccc([C@@H](O)[C@H]2COCC(=O)N2Cc2ccc(C(F)(F)F)cc2)cc1 | -11.3% (inactive) | – | –
57 | Cc1cccc(CN2CCc3ncc(C(=O)NCc4ccccc4)n3CC2)n1 | – | 89.1 µM (active) | –
58 | Cc1nc(N2CCC(NC(=O)c3ccc4c(c3)OCO4)CC2)cc(C(F)(F)F)n1 | -41.1% (inactive) | – | –
59 | CC(=O)NC[C@@H]1C=C(C)[C@H](CC(=O)N2CCCC2)C[C@H]1C(C)C | 3.57% [at 174 µM] (inactive) | – | –
